Source: PubChem BioAssay (National Center for Advancing Translational Sciences (NCATS))
HPGD inh = blocks human HPGD enzyme activity; P15428; purified HPGD, NADH fluorescence kinetic, PGE2 substrate; Potency, µM, actives largely listed as inhibitors; 150,000 compounds, 4.3% hits
Target sequence (P15428 whole entry, looked up): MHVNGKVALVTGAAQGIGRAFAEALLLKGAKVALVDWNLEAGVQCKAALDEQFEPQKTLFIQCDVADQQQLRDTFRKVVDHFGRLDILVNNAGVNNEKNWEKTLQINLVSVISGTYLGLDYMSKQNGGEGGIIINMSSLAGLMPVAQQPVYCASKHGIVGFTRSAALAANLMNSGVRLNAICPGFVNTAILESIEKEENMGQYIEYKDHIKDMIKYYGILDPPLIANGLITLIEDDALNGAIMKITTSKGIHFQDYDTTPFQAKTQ
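20 nM HPGD preincubated 15 min at room temperature with compound in 50 mM Tris-HCl pH 8, 0.01% Tween 20. Started with 1 mM NAD+ and 30 uM prostaglandin E2; NADH fluorescence (360/450 nm) read 5 times over 30-s intervals, last minus first.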
ALDH1A1 block = inhibitors of human aldehyde dehydrogenase 1A1; P00352; Purified ALDH1A1, NADH fluorescence, propionaldehyde substrate; Potency, µM (top dose mostly 75.3 µM), most hits filed as inhibitors; 220,000 compounds, 7.3% hits
KinaseGlo FLuc = blocks Kinase-Glo luciferase, a counter-screen artifact; Kinase-Glo luciferase, ATP luminescence, 8 min; Potency, µM (series often up to 38.3 µM), most hits filed as inhibitors; Q27757; AID 1379; 200,000 compounds, 0.28% hits; active = well fitted inhibition curve with a large enough effect; inconclusive = small, poorly fitted or top-dose-only effect; note: nearly all actives have a fitted effect of over 60% in size
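Light output from Kinase-Glo luciferase with luciferin and 10 uM ATP in 50 mM imidazole pH 7.2, KCl, MgCl2, Tween 20, BSA; compound pin-delivered, 8-min ambient incubation, then luminescence read.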
PNC inhibitor = inhibitors of perinucleolar compartment assembly; activity change (PNC), negative = inhibition, % at 10 µM; AID 2417; 140,000 compounds, 3.1% hits; PC3M PTB-GFP, PNC prevalence imaging, 16 h; active compounds read low;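 active = readout at or below -70, meaning at least 70% loss of cells showing the perinucleolar compartment, a nuclear body marking cancer cells; inconclusive = readout between -30 and a set limit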
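Read-out is percentage of cells bearing a perinucleolar compartment, from automated 20x imaging of fixed, Hoechst-stained PC3M PTB-GFP cells. Cells were seeded 4 h, then exposed 16 h to compound (23 nl of library stock) in duplicate plates.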
Lamin A splicing = modulators of lamin A splicing; AID 1487; Potency, µM (doses to about 46.1 µM), most hits filed as inhibitors; HeLa LMNA splicing GFP/RFP minigene ratio, 48 h; 200,000 compounds, 0.01% hits; active = well fitted inhibition curve with a large enough effect in the signal ratio, with a control signal flat, not every such curve was filed as active; inconclusive = small, poorly fitted or top-dose-only effect, or effect the other way, or a change in a side signal; the % refers to the signal ratio
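S3 HeLa stable clones carrying a lamin A-EGFP splicing minigene plus DsRed2 were seeded at 600 cells/well in Opti-MEM with 2% FBS, pin-dosed and incubated 48 h at 37°C. Acumen cytometry (488 nm) gave the GFP/RFP total-intensity ratio.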
Large screens that a line does not name were inactive; ! = not active in a repeat. Compounds with a hit are over-represented: about 10% of the library has one in this group of screens. Unless noted, calls come from the whole dose curve; as a rule, active = well fitted inhibition curve with a large enough effect (not every such curve was filed as active); inconclusive = small, poorly fitted or top-dose-only effect, or another doubt; inactive = no such curve, though single readings can be large or run the other way.

c1ccc2c(c1)CCN2CCN1CCc2ccccc21	ALDH1A1 block 40µM
O=C(CN1C(=O)S/C(=C\C=C\c2ccccc2)C1=O)Nc1cccc(O)c1	ALDH1A1 block 32µM, Lamin A splicing inconclusive
COC(=O)C1=C(C)NC(=O)/C1=C\c1cc(C)n(-c2ccccc2)c1C	ALDH1A1 block 25µM (no result: HPGD inh, PNC inhibitor, Lamin A splicing)
CCn1c2ccc(F)cc2c2nnc(NN)nc21	ALDH1A1 block 7.1µM
CS(=O)(=O)Nc1cccc(-c2nccc(-n3ccnc3)n2)c1	HPGD inh 18µM (no result: PNC inhibitor)
O=C(NC(=S)NCCc1ccccc1)c1ccccc1	ALDH1A1 block 16µM, PNC inhibitor inconclusive
COc1cc(NCCCC(C)N)c2ncccc2c1 (centres undefined)	ALDH1A1 block 22µM
CNC(=O)[C@H]1O[C@@H](n2cnc3c(NCc4cccc(I)c4)nc(Cl)nc32)[C@H](O)[C@@H]1O	none (no result: HPGD inh, KinaseGlo FLuc, PNC inhibitor, Lamin A splicing)
O=C(COc1ccc(Cl)cc1)N1CCCCC1	HPGD inh 25µM
O=C(c1cccc(F)c1)N1CCN(C(=O)c2nn3cccnc3c2Cl)CC1	ALDH1A1 block 20µM
CCc1cccc(C)c1NC(=O)c1cc(CN2CCCC2)on1	none (no result: HPGD inh, ALDH1A1 block, KinaseGlo FLuc, PNC inhibitor)
COc1ccc(C2C(C#N)=C(N)SC(N)=C2C#N)cc1OC	HPGD inh 16µM, ALDH1A1 block 28µM, PNC inhibitor inconclusive
O=C(CN1C(=O)c2ccccc2S1(=O)=O)NCc1ccccc1Cl	PNC inhibitor -119
CCCCCc1nc2sc3c(c2c(=O)n1NC(=O)c1ccc([N+](=O)[O-])cc1)CC(C)(C)OC3	ALDH1A1 block 8.9µM, PNC inhibitor inconclusive, Lamin A splicing inconclusive
CC(=O)c1c(C)oc2c1C(=O)c1ccccc1C2=O	PNC inhibitor inconclusive, Lamin A splicing inconclusive
Cc1ccc(CNC(=O)[C@H](C)[C@@H]2C[C@@]2(C)[C@@H](NC(=O)OCc2ccccc2)c2ccccc2)o1	ALDH1A1 block inconclusive (no result: PNC inhibitor, Lamin A splicing)
CC(C)CC(=O)N1CCN(c2ccc([N+](=O)[O-])cc2Cl)CC1	ALDH1A1 block 32µM, Lamin A splicing inconclusive
CC(=O)c1ccc(NC(=O)CCSCCC(=O)Nc2ccc(C(C)=O)cc2)cc1	ALDH1A1 block 40µM
COc1ccc(C(=O)NCc2ccccc2OC)c(OC)c1	HPGD inh 28µM, ALDH1A1 block inconclusive
COc1ccc(NC2CC(=O)N(c3cccc([N+](=O)[O-])c3)C2=O)cc1 (centres undefined)	ALDH1A1 block inconclusive (no result: HPGD inh, PNC inhibitor, Lamin A splicing)
CC1CCCN(C(=O)CSc2nnc(-c3ccc(S(=O)(=O)N4CCOCC4)cc3)n2C)C1 (centres undefined)	HPGD inh inconclusive, ALDH1A1 block inconclusive
CCCc1[nH][nH]c(=O)c1C(c1cccc(Cl)c1)C(C#N)C#N (centres undefined)	HPGD inh 16µM, ALDH1A1 block 14µM
COc1ccccc1CNC(=O)CN1C(=O)CCc2cc(S(=O)(=O)N3CCOCC3)ccc21	none (no result: HPGD inh, ALDH1A1 block, KinaseGlo FLuc, PNC inhibitor)
CC(=O)C1=C(C)NC2(O)c3ccccc3C(=O)C12O (centres undefined)	ALDH1A1 block 11µM (no result: HPGD inh, PNC inhibitor, Lamin A splicing)
Cc1cc2c(c(=O)n1CC1CCCO1)C(c1ccc3c(c1)OCO3)C(C#N)=C(N)O2 (centres undefined)	ALDH1A1 block 11µM
CC(C)OC(=O)CSc1nnc(-c2cccnc2)n1N	none
CCN1C(=O)C(O)(CC(=O)c2ccccn2)c2ccccc21 (centres undefined)	ALDH1A1 block inconclusive
CN1CCN(Cc2c(O)ccc3occ(C(=O)c4ccccc4)c23)CC1	PNC inhibitor inconclusive
COc1ccccc1CNC(=O)C1CC(=O)N(C2CCCC2)C1 (centres undefined)	none
N#C/C(=N\Nc1ccc(S(=O)(=O)N2CCCCC2)cc1)C(N)=S	ALDH1A1 block 13µM, Lamin A splicing inconclusive
Cc1ccc(CNc2ncnc3c2c(-c2ccccc2)cn3-c2cccc(Cl)c2)cc1	none (no result: HPGD inh, ALDH1A1 block, KinaseGlo FLuc, PNC inhibitor)
NCCSS(=O)(=O)CCN	HPGD inh inconclusive, ALDH1A1 block inconclusive (no result: PNC inhibitor, Lamin A splicing)
COCCSc1ccccc1C(=O)Nc1ccc2c(c1)OCO2	none (no result: HPGD inh, PNC inhibitor, Lamin A splicing)
O=C(Nc1cccc2cccnc12)c1ccc(F)cc1	none (no result: HPGD inh, ALDH1A1 block, KinaseGlo FLuc, PNC inhibitor)
Cc1cc(NC(=O)c2cnn3c(C(F)F)cc(-c4ccccc4)nc23)no1	ALDH1A1 block inconclusive
COc1ccc(-n2c(C)c(C(C)=O)c(C(C)=O)c2C)cc1	none
COc1cccc(NC(=O)c2cccc(C)c2[N+](=O)[O-])c1	none (no result: HPGD inh, PNC inhibitor, Lamin A splicing)
O=c1cc(N2CCCCC2)c(-c2ccccc2)nn1Cc1cccc(Cl)c1	ALDH1A1 block 22.4µM, Lamin A splicing inconclusive
CN(C)C(=O)c1ccc(-c2ccc3ncnc(NCCN4CCOCC4)c3c2)cc1	ALDH1A1 block inconclusive (no result: HPGD inh, KinaseGlo FLuc, PNC inhibitor)
